Compounds with a hit are over-represented: about 4.1% of the library has one in this group of screens.
ssDAF-12 act – activators of S. stercoralis DAF-12 nuclear receptor | HEK293 ssDAF-12/GRIP1 lit1-tk-luc reporter, luminescence; % of 3 µM dafachronic acid response | activation, % at 6.8 µM | 370,000 tested, 1% active | AID 652126;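 active means activation above the mean over all tested compounds plus 3 SD, cut at about 0.9% in these data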;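 further: 0% = DMSO-only wells and 100% = 3 µM delta7-dafachronic acid wells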
hcDAF-12 act – H. contortus DAF-12 activation, primary screen. HEK293 hcDAF-12 lit1-tk-luc reporter, luminescence; 0% DMSO, 100% Δ7-dafachronic acid. activation, % at 6.8 µM. 370,000 tested, 1.4% active. AID 652067;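 active means activation above the mean of all tested compounds plus 3 SD, cut at about 5.5% in these data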;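 further: 100% = response to 3 µM Δ7-dafachronic acid high control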
DAX1 inh-1 – inhibitors of human orphan nuclear receptor DAX1 (NR0B1) | HEK293 Gal4-DAX1 luciferase reporter, luminescence | inhibition, % at 6.75 µM | 340,000 tested, 0.99% active | AID 504766;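 active means inhibition above the mean over all tested compounds plus 3 SD, cut at about 4.2% in these data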;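 further: 0% = DAX1-transfected cells with DMSO and 100% = empty-vector control cells with DMSO; inhibition shows as a rise in luminescence from relieved DAX1 repression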
Target sequence (P51843 207-470 limits assumed): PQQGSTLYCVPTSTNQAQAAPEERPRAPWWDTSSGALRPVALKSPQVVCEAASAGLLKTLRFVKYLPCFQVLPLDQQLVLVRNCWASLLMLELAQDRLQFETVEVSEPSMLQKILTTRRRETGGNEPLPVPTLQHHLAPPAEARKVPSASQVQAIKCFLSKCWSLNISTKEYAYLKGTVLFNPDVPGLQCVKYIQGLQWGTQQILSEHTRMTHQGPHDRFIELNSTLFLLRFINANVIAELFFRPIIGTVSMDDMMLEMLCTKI
hgDAF12 agonist – activates the H. glycines DAF-12 receptor ligand-binding domain | HEK293 GAL4-hgDAF12 UAS-luciferase reporter, agonist luminescence; normalized to butyrate control | activation, % at 6.8 µM | 370,000 tested, 1.8% active | AID 687014;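 active means activation above a cutoff set at the mean of all screened compounds plus 3 SD, cut at about 10% in these data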;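 further: 0% = DMSO wells and 100% = sodium butyrate wells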
DAX1 inh-2 – DAX1 (NR0B1) inhibition, primary screen | 370,000 tested, 1.1% active | HEK293T StAR-luciferase reporter, SF-1/DAX-1 repression relief | inhibition, % at 6.8 µM | AID 652010;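 active means inhibition above the mean over all tested compounds plus 3 SD, cut at about 3.6% in these data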;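 further: 0% = DAX-1 cells with DMSO and 100% = cells lacking DAX-1 with DMSO; higher inhibition means more luminescence from relief of DAX-1 repression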
hgDAF12 ag – hgDAF-12 agonism, confirmation assay; activation, % at 6.8 µM; HEK293 GAL4-hgDAF12 luciferase reporter, agonist mode; percent of butyrate response; shares compounds with hgDAF12 agonist; AID 743050; 3,300 tested, 80% active;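 active means mean activation over triplicate wells above the hit cutoff derived from the earlier primary screen, cut at about 11% in these data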;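 further: 0% = DMSO low control and 100% = 2 mM sodium butyrate high control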
LXRb DAF12 ctr – LXR-beta agonism as DAF-12 counter-screen | shares compounds with hgDAF12 agonist | HEK293 Gal4-LXR luciferase reporter, 24 h | activation, % at 6.8 µM | 3,300 tested, under 10 active;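 active means mean activation of the triplicate above a set limit carried over from the primary screen, none filed active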
* hit, by the source's call; . = no result shown.

SMILES	ssDAF-12 act	hcDAF-12 act	DAX1 inh-1	hgDAF12 agonist	DAX1 inh-2	hgDAF12 ag	LXRb DAF12 ctr
O=C(Nc1ccc(Br)cc1)c1ccccc1Br	0.2	2.9	4.9*	13.3*	1.4	16.2*	0.6
O=c1c2ccccc2oc2ccc(NCCCN3CCOCC3)cc12	-0.7	3.2	3.0	13.4*	2.7	15.7*	0.7
Cc1ccc2[nH]c(O)c(N=Nc3ccccc3C)c2c1	-0.1	4.3	-0.9	-1.3	-0.2	.	.
Cc1ccc(NCc2ccc(O)c3ncccc23)cc1	0.2	0.1	-0.5	0.6	-0.1	.	.
C=CCN(CC#Cc1ccccc1)CC1CC1	-0.8	-2.4	.	0.7	-0.2	.	.
CSc1ncc(C(=O)Nc2ccccc2C)c(C)n1	-1.1	-2.7	0.3	0.9	-0.5	.	.
Nc1ncnc(NCc2ccccc2)c1[N+](=O)[O-]	-1.6	-0.3	0.9	7.0	-0.7	.	.
O=C(Nc1ccc2c(c1)OCO2)c1cc(C2CCCCN2C(=O)CCc2ccccc2)on1 (configuration not stated)	-0.9	-0.9	.	0.3	-1.2	.	.
Cc1ccc(C)c(C2=CSC3=NS(=O)(=O)CCN23)c1	-1.5	-0.6	1.2	0.6	0.8	.	.
COc1cc(NC(=O)c2cnn3c(C)cc(C)nc23)cc(OC)c1OC	-2.3	-3.7	.	-2.1	.	.	.
COC(=O)[C@]12C[C@H](CC(=O)NCCC(C)C)C(=O)N(Cc3ccco3)C1=C[C@H](COCc1ccccc1)O[C@@H]2C	-1.4	0.7	.	6.7	-1.1	.	.
O=C(NCc1ccccc1)[C@H]1CCCN1C(=O)[C@H]1CCCN1C(=O)c1cccs1	-1.1	-1.4	.	-1.5	-0.8	.	.
O=C(Nc1ccc(NC(=O)C2CC2)cn1)c1ccccc1	0.4	5.5	-0.2	16.4*	3.4	13.1*	0.8
CCCOc1ccc(-c2c(=O)n(O)c3ccccc3[n+]2[O-])cc1	-0.6	6.2*	2.9	20.2*	4.5*	13.2*	0.3
C/C(=N\Nc1ccc(S(N)(=O)=O)cc1[N+](=O)[O-])c1ccccc1O	-1.2	-0.5	0.9	-1.8	-0.5	.	.
CC(C)n1cc(NC(=O)c2cc(-c3ccccc3)on2)cn1	0.5	4.0	-2.6	14.2*	-1.6	16.1*	0.3
CCCn1ncc2c(Nc3ccc(C)c(C)c3)ncnc21	0.1	6.5*	0.5	13.4*	0.9	6.9	0.5
Cc1ccc(NC(=O)c2ccc3snnc3c2)cc1	-0.6	2.2	-0.2	15.6*	1.8	15.7*	0.5
O=C(Nc1ccccn1)c1cccc(S(=O)(=O)N2CCCc3ccccc32)c1	-1.2	-1.1	-0.9	0.8	-1.6	.	.
Cc1cc(NC(=O)c2cc(C3CC3)on2)no1	-0.3	0.4	1.4	14.7*	2.6	7.4	0.3
CSCCC(NC(=O)c1ccccc1Br)C(=O)NNC(=O)c1cc(C)oc1C (configuration not stated)	-0.9	-1.0	0.2	2.8	0.9	.	.
O=C(c1cnn(-c2cccc(F)c2)c1)c1ccccc1O	0.6	3.4	5.0*	15.3*	2.2	16.1*	0.7
CC(=O)c1cccc(NC(=O)Nc2ccc3c(c2)OCO3)c1	0.4	1.0	1.6	14.4*	1.9	13.7*	0.4
O=C(NN=C1C2CC3CC1CC(Cl)(C3)C2)c1ccccn1	0.0	6.2*	0.6	13.5*	3.2	5.3	0.2
O=C(NCc1cccs1)c1cc(-c2ccccc2)on1	0.0	2.8	3.0	16.2*	2.8	14.0*	0.5
SMILES	ssDAF-12 act	hcDAF-12 act	DAX1 inh-1	hgDAF12 agonist	DAX1 inh-2	hgDAF12 ag	LXRb DAF12 ctr
Cc1cc(C(=O)CSc2ncccn2)c(C)n1-c1cccc(F)c1	2.3*	6.1*	2.5	13.8*	4.3*	15.4*	0.9
NC(=O)[C@@H]1CCCN1C(=O)[C@H](CCc1ccccc1)NC(=O)[C@H]1O[C@@H](n2cnc3c(N)ncnc32)[C@H](O)[C@@H]1O	-1.0	-1.1	.	-3.6	0.2	.	.
Nc1ccc(-c2nc3cc([N+](=O)[O-])ccc3o2)cc1	0.7	5.7*	5.7*	23.6*	2.5	19.6*	0.9
O=C(NCc1cccs1)c1cc(-c2cccs2)on1	-0.9	1.9	0.6	15.3*	1.0	15.2*	0.4
Cc1cnc(NC(=O)CSc2ccc(Cl)cc2)s1	-0.8	-3.7	0.2	0.9	-0.2	.	.
Cc1cc2ccccc2nc1-c1ccccc1F	-0.9	-2.5	2.7	6.1	-2.3	.	.
COc1cc(C(=O)N/N=C/c2ccc(OC(=O)c3ccccc3)c(OC)c2)ccc1O	-1.2	-0.3	-0.2	3.6	-0.8	.	.
Fc1ccc(/C=C/c2nnc(-c3cccs3)o2)cc1	0.3	3.7	1.9	15.3*	3.7*	12.0*	0.6
COc1ccccc1N1CCN(C(=O)c2cccc(S(=O)(=O)NCc3cccnc3)c2)CC1	-1.6	-1.4	-0.7	-1.1	0.3	.	.
CCCCNc1cccc2c1S(=O)(=O)N[C@@H](CC(C)C)CO2	-1.6	-1.1	.	0.3	-1.1	.	.
C=C(C)C1CC=C(C)/C(=N/NC(=O)c2ccoc2C)C1 (configuration not stated)	-0.2	5.9*	2.8	20.0*	4.3*	0.6	0.1
CCCCCCNC(=O)c1c(N)[nH]c(C(=O)c2ccccc2)c1-c1ccc(O)cc1	-1.5	-3.0	.	-1.5	.	.	.
CCOC(=O)CSc1nc(-c2ccncc2)ccc1C#N	0.9*	3.8	2.1	16.5*	3.4	16.3*	0.9
Cc1ccc(S(=O)(=O)CCC(=O)Nc2ccc3nc(C)sc3c2)cc1	-1.6	-0.9	1.2	0.9	-0.4	.	.
COC(=O)c1cc(-c2ccc(Oc3ccccc3)cc2)c(=O)n2c1CCC2	-1.9	-2.5	.	-2.9	-1.5	.	.
Clc1ccc(-c2nnc(-c3ccccc3Cl)o2)cc1	-0.4	3.7	2.4	13.5*	2.5	19.2*	1.1
O=C(Nc1ccc(N2CCCCC2)cc1)c1cncc(Br)c1	0.1	1.7	1.3	14.9*	2.5	13.7*	0.7
Cn1c(=O)c2nc(Cl)c(-c3ccccc3)nc2n(C)c1=O	-1.0	-1.5	1.8	0.4	0.2	.	.
Cc1ccc(Nc2cc(C)c3c(O)cccc3n2)cc1C	-0.3	4.1	1.5	14.7*	1.4	15.0*	0.6
c1cc2c(cc1-c1csc(NNC3=NCCCCC3)n1)OCCO2	-0.5	1.1	.	14.9*	1.9	2.8	0.3
Fc1cc(Cl)cc2ccc(-c3ccccc3)nc12	0.8	2.9	.	15.2*	1.7	8.9	0.2
Cc1noc(C)c1-c1ccc(C(=O)Nc2ccc(C(C)C)cc2)c2occc12	-1.2	2.7	.	-3.1	-1.5	.	.
Cn1cc(/C=C2\SC(=S)N(NC(=O)c3cccc(Cl)c3)C2=O)c2ccccc21	-1.0	-1.1	0.3	3.1	-0.3	.	.
Cc1ccc(C(=O)Nc2nnc(SCC(=O)N3CCCc4ccccc43)s2)cc1	0.8	4.1	-1.9	13.7*	4.2*	8.6	0.8
Cc1cccc2cc3ccccc3nc12	-1.7	0.2	-0.2	2.1	-0.4	.	.
